The nature of experiment [1]: viability loss in pontine glioma line – cell-based, JHH-DIPG-1, MIPE4.0, CellTiter-Glo, qHTS, dose response (AID 1347062; cut-off not given, nearly all actives have AC50 up to about 27 µM). Particulars: JHH-DIPG-1 viability, CellTiter-Glo ATP luminescence.
Experiment [2] is described as follows: viability loss in pontine glioma line – cell-based, SU-DIPG-IV, MIPE4.0, CellTiter-Glo, qHTS, dose response (AID 1347063; cut-off not given, nearly all actives have AC50 up to about 30 µM;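 note: compound exposure lasted 48 hours before the viability readout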). Particulars: CellTiter-Glo ATP luminescence. Background: In ATP-based viability assays light output follows the ATP content of the culture.
Experiment [3] is described as follows: growth inhibition of DIPG cells – cell-based, MIPE4.0 library, CellTiter-Glo luminescence, qHTS (AID 1347066; cut-off not given, nearly all actives have AC50 up to about 30 µM;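 note: cells exposed to compound for 48 hours before readout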). Particulars: SU-DIPG-VI viability, CellTiter-Glo ATP luminescence.
A short description of experiment [4]: growth inhibition, single agent or in combination, cell-based, chromothripsis tumors, cisplatin or BGB combos (AID 1671449; in the data active = inhibition above about 80%;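 note: cells exposed for 96 hours; 0% = vehicle DMSO and 100% = killing by high DMSO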). Particulars: LFS_MB_P medulloblastoma cells.
The nature of experiment [5]: growth inhibition, single agent and combos, cell-based, chromothripsis tumors, cisplatin or BGB combos (AID 1671450; in the data active = inhibition above about 80%;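 note: cells exposed to compound for four days; 0% = vehicle DMSO and 100% = cell killing by high DMSO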). Particulars: HDN33 neuroblastoma cells, stronger effect = higher value.
A short description of experiment [6]: growth inhibition, single agents and combos, HTB85, cell-based, BGB or cisplatin IC20 combos, synergistic combos for chromothripsis tumors (AID 1671453; in the data active = inhibition above about 80%;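 note: cells exposed for 96 hours before readout; 0% = vehicle DMSO and 100% = high DMSO killing control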). Particulars: HTB85 osteosarcoma cells, drug combinations, stronger effect = higher value.
Experiment [7] in a line: growth inhibition, MDA-MB-436, cell-based, BGB or cisplatin combos, synergistic combos for chromothripsis tumors (AID 1671458; call rule not given here;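 note: cells exposed for 96 hours; 0% = vehicle DMSO and 100% = killing by high DMSO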). Particulars: MDA-MB-436 breast carcinoma growth inhibition, drug combinations, stronger effect = higher value.
The nature of experiment [8]: BT084 cell growth, single and combined drugs, ICGC_MB145, cisplatin and BGB IC40 combos (AID 1671461; in the data active = inhibition above about 80%;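 note: cells exposed to drugs for 96 hours; 0% = vehicle DMSO and 100% = high DMSO full killing control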). Particulars: BT084 medulloblastoma cells, drug combinations, stronger effect = higher value.
A short description of experiment [9]: RCMB18 cell growth, single agent and combined, cisplatin and BGB IC40 combos (AID 1671462; in the data active = inhibition above about 80%;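 note: cells exposed to compound for four days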). Particulars: RCMB18 medulloblastoma cells, stronger effect = higher value.
Experiment [10] can be described thus: CRL1545 cell growth, single agent and combined, cisplatin and BGB IC20 combos (AID 1671464; in the data active = inhibition above about 80%;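 note: cells exposed to compound for 96 hours before readout; 0% = vehicle DMSO and 100% = high DMSO killing control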). Particulars: CRL1545 osteosarcoma cells, stronger effect = higher value.
The target of experiment [11] is ATP-dependent translocase ABCB1 (Homo sapiens) (UniProt P08183). Description: P-glycoprotein substrate transport blockade – cell-based (AID 377; in the data active = fluorescence slope change above about 50%). Particulars: MDR1-expressing cells, fluorescent substrate accumulation slope; stronger effect = higher value; concentration not given here.
The nature of experiment [12]: GFP-Q80 aggregate reduction, neuronal-like cells, cell-based, NGF-treated PC12, GFPQ80 (AID 1614).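 Note: lower means fewer inclusions and 0 means no inclusions at all.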 Particulars: PC12 NGF-treated GFP-polyQ80 inclusion reduction.
The subject of experiment [13] is Aerobactin synthetase IucA (Klebsiella pneumoniae). Description: inhibition of K. pneumoniae IucA enzyme – biochemical, Tocris library, absorbance (AID 1345561; call rule not given here;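 note: 100% = enzyme without compound and 0% = no enzyme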). Particulars: purified IucA enzyme assay, absorbance (OD) read-out; stronger effect = lower value;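 tested at 8 µM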.
Experiment [14] can be described thus: viability loss in pontine glioma line – cell-based, SU-DIPG-XIII, MIPE4.0, CellTiter-Glo, qHTS, dose response (AID 1347061; cut-off not given, nearly all actives have AC50 up to about 37 µM;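 note: cells exposed to compound for 48 hours before readout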). Particulars: CellTiter-Glo ATP luminescence.
A short description of experiment [15]: signal quenchers or enhancers, Cy5 substrate/SSB – biochemical, NIH Clinical Collection, E. coli SSB, artefact control for HCV NS3 helicase inhibitor project (AID 743268; call rule not given here). Particulars: Cy5-oligo bound E. coli SSB, fluorescence interference.
For another experiment, the system named is F380Y/beta1. The experiment can be described thus: BK channel mutant inhibitors and activators – cell-based, U2OS BacMam, thallium flux, beta subunits, selectivity assay, profiling panel (AID 1259406).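 Note: initial slope of Thallos dye fluorescence rise after thallium is added; log ratio against the mean of 0.3% DMSO vehicle wells on the same plate.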 Particulars: U2OS BacMam BK variants, at 30 µM.
For another experiment, the system named is F380Y/beta4. The description is as above. Particulars: U2OS BacMam BK variants, at 30 µM.
A further experiment concerns R275C/beta4. The description is as above. Particulars: U2OS BacMam BK variants, at 30 µM.
The test system of the next experiment is R275C/Slo1WT/beta2. The experiment is described as above. Particulars: U2OS BacMam BK variants, at 30 µM.
Experiment [16] can be described thus: growth inhibition of DIPG cells – cell-based, MIPE5.0 library, qHTS (AID 1347068; cut-off not given, nearly all actives have IC50 up to about 30 µM). Particulars: SU-DIPG-XXV viability. In general terms: qHTS replaces the single test concentration by a dilution series.
The mark [17] stands for this setting: measured here: with BGB IC20 combination, at 0.5 µM.
The mark [18] stands for this setting: measured here: with cisplatin IC20 combination, at 0.5 µM.

Records with an inconclusive call do not appear. Activity calls are given as the source filed them.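 Rule for the calls, unless noted: active = thallium flux through the channel raised or lowered by more than 3 SD from vehicle-only wells, actives on both sides; inactive = the rest.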

As a reminder, the inhibition is the relative decrease from the control value, in per cent. In general, remaining activity refers to the signal under treatment as a percentage of the control signal.

ATP-dependent translocase ABCB1 (Homo sapiens), sequence (P08183 whole entry, looked up): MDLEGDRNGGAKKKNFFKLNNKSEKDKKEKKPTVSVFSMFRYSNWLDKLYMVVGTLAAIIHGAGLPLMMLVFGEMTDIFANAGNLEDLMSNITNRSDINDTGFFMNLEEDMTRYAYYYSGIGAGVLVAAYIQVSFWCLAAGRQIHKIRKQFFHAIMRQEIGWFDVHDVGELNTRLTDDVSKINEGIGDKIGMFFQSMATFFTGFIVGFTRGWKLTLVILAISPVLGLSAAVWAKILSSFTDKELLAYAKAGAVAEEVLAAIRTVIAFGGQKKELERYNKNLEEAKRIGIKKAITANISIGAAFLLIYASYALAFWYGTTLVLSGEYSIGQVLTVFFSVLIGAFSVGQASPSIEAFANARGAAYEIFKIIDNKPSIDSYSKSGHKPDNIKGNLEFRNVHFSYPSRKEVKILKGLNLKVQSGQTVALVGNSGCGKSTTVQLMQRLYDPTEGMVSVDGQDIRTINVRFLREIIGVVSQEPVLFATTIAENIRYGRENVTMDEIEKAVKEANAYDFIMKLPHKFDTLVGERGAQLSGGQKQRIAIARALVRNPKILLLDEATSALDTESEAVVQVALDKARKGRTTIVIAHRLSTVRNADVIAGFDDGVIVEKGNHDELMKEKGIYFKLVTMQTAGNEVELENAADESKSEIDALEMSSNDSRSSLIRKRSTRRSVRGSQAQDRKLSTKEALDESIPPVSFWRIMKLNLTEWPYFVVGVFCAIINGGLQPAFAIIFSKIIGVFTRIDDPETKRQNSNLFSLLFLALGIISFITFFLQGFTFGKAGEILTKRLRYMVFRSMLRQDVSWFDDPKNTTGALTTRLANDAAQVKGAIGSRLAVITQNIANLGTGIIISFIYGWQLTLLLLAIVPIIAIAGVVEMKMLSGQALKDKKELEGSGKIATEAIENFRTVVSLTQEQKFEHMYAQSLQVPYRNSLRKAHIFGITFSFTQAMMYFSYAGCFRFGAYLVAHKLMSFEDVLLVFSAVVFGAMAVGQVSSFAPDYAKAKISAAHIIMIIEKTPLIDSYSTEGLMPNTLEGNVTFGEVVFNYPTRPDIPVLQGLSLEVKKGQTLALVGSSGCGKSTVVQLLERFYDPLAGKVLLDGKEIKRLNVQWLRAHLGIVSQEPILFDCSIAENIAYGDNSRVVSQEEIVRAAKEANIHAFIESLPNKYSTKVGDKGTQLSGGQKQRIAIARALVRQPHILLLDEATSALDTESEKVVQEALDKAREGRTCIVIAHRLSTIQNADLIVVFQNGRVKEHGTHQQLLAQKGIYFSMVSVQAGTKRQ

On to `Cc1c(-c2ccc(O)cc2)n(Cc2ccc(OCCN3CCCCCC3)cc2)c2ccc(O)cc12`, for which the result in experiment [1], in experiment [2] and in experiment [3] was inactive.

With `CN1C[C@@H]2C[C@H]1CN2c1cc2c(cc1F)c(=O)c(C(=O)O)cn2C1CC1`, the inhibition in experiment [4] (at 0.5 µM, stronger effect = higher value) is 0.4% (inactive); in experiment [4] (measured here: combination with BGB IC20, at 0.005 µM) it was -2.07%; in experiment [4] (measured here: combination with BGB IC40, at 0.005 µM) it was -7.14%; in experiment [4] (measured here: combination with BGB IC40, at 0.05 µM) it was -8.41%; in experiment [4] (measured here: combination with cisplatin, at 0.5 µM, stronger effect = higher value), -11.6%; in experiment [4] (measured here: combination with cisplatin, at 5 µM, stronger effect = higher value), -5.22%. In addition, the inhibition is -34.1% in [5] (BGB combo, at 5 µM); -30.1% (inactive) in experiment [5] (at 0.5 µM); -33.7% in experiment [5] (cisplatin combo, at 5 µM); -23.1% in [5] (setting [17]); -48.5% in [5] (setting [18]); -33.7% in [5] (single agent, at 5 µM). Also, the inhibition was -40.1% (inactive) in experiment [6] (at 0.5 µM); -66.1% in experiment [6] (measured here: with BGB IC20, at 0.5 µM); -64.1% in experiment [6] (measured here: with BGB IC20, at 5 µM); -24.8% in [6] (measured here: with cisplatin IC20, at 0.5 µM); -32.6% in [6] (measured here: with cisplatin IC20, at 5 µM); -25% in experiment [6] (single agent, at 5 µM). The inhibition was -9.69% (inactive) in experiment [7] (at 0.5 µM); 1.19% in experiment [7] (measured here: BGB combination, at 0.5 µM); -5.03% in [7] (measured here: BGB combination, at 5 µM); -28.1% in experiment [7] (measured here: cisplatin combination, at 0.5 µM); -7.33% in experiment [7] (measured here: cisplatin combination, at 5 µM); -14.9% (inactive) in experiment [8] (at 0.5 µM). In addition, the inhibition in [8] (cisplatin combination, at 0.5 µM) is -11.4%; in [8] (cisplatin combination, at 5 µM), -13.9%; in experiment [8] (measured here: BGB IC40 combination 0.05 uM, at 0.05 µM), 0.828%; in experiment [8] (single agent, at 5 µM), -12.4%; in experiment [9] (at 0.5 µM) it was -27.5% (inactive); in [9] (cisplatin combo, at 5 µM), -18.3%. Besides, the inhibition in [9] (measured here: BGB IC40 combination, at 0.05 µM) was -12.7%; in experiment [9] (measured here: combination with cisplatin, at 0.5 µM), -81.8%; in experiment [9] (single agent, at 5 µM) it was -17.7%; in experiment [10] (at 0.5 µM), -62.9% (inactive); in experiment [10] (setting [17]), -46.3%; in [10] (setting [18]) it was -75.1%. For the same molecule, the inhibition was -30.1% in [10] (single agent, at 0.05 µM) and -48.9% in experiment [10] (single agent, at 5 µM).

Take `C[C@]12CCC(=O)C=C1CC[C@H]1[C@@H]3CC[C@](O)(C(=O)CO)[C@@]3(C)C[C@H](O)[C@@]12F`: the fluorescence slope change in experiment [11] is 9.8% (inactive).

`C[C@@H]1CCC[C@H](C)N1`: the fluorescence slope change in [11] was 9.9% (inactive).

`Cc1ccc(O)cc1` registered an inclusion score in experiment [12] of 2.

As for `Cc1cccc(Nc2cc(Cl)nc(SCC(=O)O)n2)c1C`, in experiment [13], the remaining activity was 107% (inactive).

`O=C(O)CCC(=O)OC[C@@H](NC(=O)C(Cl)Cl)[C@H](O)c1ccc([N+](=O)[O-])cc1` returned an inclusion score in experiment [12] of 2.

As for `CNS(=O)(=O)CCc1ccc2[nH]cc(C3CCN(C)CC3)c2c1`, the molecule was called inactive in [2].

For the molecule `CCCCCCCCCCCCCCCCCCOP(=O)([O-])OC1CC[N+](C)(C)CC1`, the molecule was called inactive in [14], in experiment [1] and in experiment [3].

In the case of `CN/C(=C\[N+](=O)[O-])NCCSCc1ccc(CN(C)C)o1`, the fluorescence slope change in experiment [11] was 105% (active). In experiment [12], the inclusion score came to 2. Moreover, the fluorescence ratio in experiment [15] is 0.103 (active). For the same molecule, the log fold change Tl+ flux is -0.0094 (inactive) in the experiment with F380Y/beta1, 0.0499 (inactive) in the experiment on F380Y/beta4, -0.0213 (inactive) in the experiment on R275C/beta4 and -0.015 (inactive) with R275C/Slo1WT/beta2.

In the case of `CC(C)NCC(O)COc1cccc2[nH]ccc12` (centres undefined), the fluorescence slope change in [11] was 68.5% (active). Besides, in experiment [12], the inclusion score was 2. In addition, the fluorescence ratio in experiment [15] was 0.9 (inactive). Moreover, the remaining activity in experiment [13] is 101% (inactive). For the same molecule, the log fold change Tl+ flux with F380Y/beta1 was 0.0264 (inactive); in the experiment with F380Y/beta4 it was 0.000781 (inactive); with R275C/beta4 it was -0.00429 (inactive); in the experiment with R275C/Slo1WT/beta2 it was 0.017 (inactive).

As to `CN1CCN(C2=Nc3cc(Cl)ccc3Nc3ccccc32)CC1`, the fluorescence ratio in experiment [15] was 1.04 (inactive). In addition, in [13], the remaining activity is 121% (inactive). Besides, the result in [1], in experiment [2], in experiment [3] and in [16] was inactive. Moreover, the log fold change Tl+ flux with F380Y/beta1 is 0.177 (active); in the experiment on F380Y/beta4, 0.214 (active); in the experiment with R275C/beta4 it was 0.137 (active); in the experiment on R275C/Slo1WT/beta2 it was 0.0195 (inactive).

For `C[C@@H](C1=C(CCN(C)C)Cc2ccccc21)c1ccccn1`, in experiment [13], the remaining activity is 105% (inactive).

Take `CC(C(=O)O)c1cccc(C(=O)c2ccccc2)c1` (centres undefined): the fluorescence slope change in [11] was 70.4% (active). Moreover, the inclusion score in experiment [12] is 2. In addition, the outcome in experiment [2] and in [3] was inactive. Further, the log fold change Tl+ flux in the experiment on F380Y/beta1 was -0.011 (inactive); with F380Y/beta4 it was 0.0138 (inactive); in the experiment with R275C/beta4, 0.00182 (inactive); in the experiment with R275C/Slo1WT/beta2 it was -0.0223 (inactive).

Values taken from PubChem BioAssay.
